For 99 compounds, Potency results are on record in PubChem BioAssay AID504444 (National Center for Advancing Translational Sciences (NCATS), 2011).

Where “and” joins values, the source holds several entries; their conditions need not be identical. Equal values may be shown once. Hit rate of the full screen: of about 360,000 compounds, about 7,500 (2.1%) were called active. Roughly 20% stayed inconclusive and do not appear here. The call rests on the fitted dose curve; in most records, active means well fitted inhibition curve with a large enough effect; inconclusive means small, poorly fitted or top-dose-only effect, or effect the other way; inactive means flat fitted curve, though single readings scatter. Shown is part of a subset that was picked to be rich in actives. Where a call stands in place of a potency, no number is given.
Potency means the concentration at half of the fitted maximal effect.

A short description of this assay: Nrf2 qHTS screen for inhibitors. Further: nearly all actives have a fitted effect of over 60% in size. The note with it: A549 ARE-Fluc reporter, luciferase luminescence, 18-24 h; series mostly up to 46 µM. The procedure, abridged: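 Concentration-response testing used A549 ARE_Fluc cells at 5000 cells/well. Following an 18-24 h compound incubation, viability was read by fluorescence (Ex 405/Em 525) and luciferase output by luminescence.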
Background: qHTS replaces the single test concentration by a dilution series.
For the compound `COc1ccccc1N1CCN(C(=O)CN(Cc2ccc(Cl)cc2)S(C)(=O)=O)CC1`, the Potency is 23.1 µM (active). `Cn1c2ccccc2c(=O)c2c(O)cccc21`: the Potency entry is “inactive”.

Consider `CC1CCN(S(=O)(=O)c2ccc(NC(=O)C3CC(=O)N(c4ccccc4)C3)cc2)CC1` (centres undefined), for which the Potency was 6.51 µM (active). With `Nn1c(SCC(=O)NC2CCCc3ccccc32)nnc1C1CC1` (centres undefined), the Potency entry was “inactive”.

As to `NC(=O)C1(Nc2ccc(-c3ccccc3)cc2)CCCC1`, the Potency entry is “inactive”. To `O=C1[C@@H](c2ccccc2)[C@@H](c2ccccc2)N1c1cccnc1` belongs “inactive”; to `COc1ccc(S(=O)(=O)Nc2ccc3cn[nH]c3c2)cc1[N+](=O)[O-]`, “inactive”. Consider `CC(C)(C)c1cc(C(=O)NN)n(Cc2ccc(Cl)cc2Cl)n1`, for which the Potency result is “inactive”. For `Cc1cc(C2=NNC(=Nc3ccc(S(=O)(=O)N4CCOCC4)cc3)SC2)c(C)n1CC1CCCO1` (centres undefined), the Potency entry is “inactive”.

Regarding `COc1ccc2c(c1)c(=Cc1ccc(N(C)C)cc1)c1cc(-c3ccccc3)[n+](C)n12`, the Potency was 16.4 µM (active). To `O=C(C[C@@H]1C/C=C\CCC(=O)OC[C@@H]2CCCN2C1=O)NCCO` belongs “inactive”; to `Nc1c(C(=O)NCc2ccccc2)sc2nc3c(cc12)C(=O)CCC3`, “inactive”; to `CC(=O)N1c2ccc(S(=O)(=O)N3CCC(C(=O)NCc4ccc(F)cc4)CC3)cc2CC1C` (centres undefined), “inactive”. With `COc1ccc(Cl)cc1NC(=O)Cn1c(=O)c2ccccc2n2nncc12`, the Potency entry is “inactive”.

Regarding `Cc1ccc2[nH]c(C)c(CCNC(=O)NC3CCCCC3)c2c1`, the Potency was 20.6 µM (active).

Take `COc1ccc(C(=O)N(Cc2ccccc2)Cc2ccc(OC)c(COc3ccc(NC(C)=O)cc3)c2)c(O)c1`: the Potency entry is “inactive”. To `Cc1noc(C)c1-c1ccc2ncnc(NCc3ccc(F)c(F)c3)c2c1` belongs “inactive”; to `COc1cccc2c1cc1c(=O)n(CC(=O)N3CCN(c4ccccc4)CC3)nc(C)n12`, “inactive”. To `COC(=O)c1ccccc1NC(=O)c1cc(-c2ccccc2O)no1` belongs “inactive”; to `COc1ccc(CCNC(=O)c2nnc(CS(=O)(=O)c3ccccc3)o2)cc1OC`, “inactive”; to `S=C(Nc1cccc(Cl)c1)Nc1ccc2c(c1)OCCO2`, “inactive”. Regarding `CCn1c2ccccc2c2cc(NC(=O)COC(=O)c3cc(S(=O)(=O)N4CCCCC4)ccc3Cl)ccc21`, the Potency result is “inactive”. On to `O=C(CN1C(=O)c2ccccc2S1(=O)=O)NC1CCCCC1`, for which the Potency result was “inactive”. The entry for `COc1ccc(-c2noc(CCC(=O)N3CCN(c4cccc(C)c4)CC3)n2)cc1` is “inactive”. Turning to `O=C(CSc1nc2ccccc2[nH]1)Nc1nc(-c2ccccc2)c(-c2ccccc2)o1`, the Potency result is “inactive”.

`Cn1c(CNC(=O)c2ccco2)nnc1SCC(=O)N1CCN(c2ccccc2)CC1`: the Potency result was “inactive”. As to `Cc1ccc2nc(/C(C#N)=C/c3ccccc3F)[nH]c2c1`, the Potency result is “inactive”. For the compound `COc1cccc(/C=N/Nc2cc(C)nc(-c3ccccc3O)n2)c1O`, the Potency was 14.6 µM (active). To `O=C(CN1C(=O)NC2(CCCCCCC2)C1=O)NCc1ccc(F)cc1` belongs “inactive”; to `COc1ccc(CCn2cc3c(c2-c2ccc(Br)cc2)c(=O)n(C)c(=O)n3C)cc1OC`, “inactive”; to `CSCCC(NC(=O)COc1ccccc1)C(=O)OCc1ccc(Cl)cc1` (centres undefined), “inactive”. To `Cc1ccc(CNC(=O)CSc2c3c(nc4cc(Cl)ccc24)CCCC3)cc1` belongs “inactive”.

On to `CC(=O)Nc1ccc(S(=O)(=O)NCCC(=O)N2CCN(c3ccccc3Cl)CC2)cc1`, for which the Potency result is “inactive”.

With `CCN(CC)S(=O)(=O)c1ccc(N2CCOCC2)c(NC(=O)C(C)Oc2ccc(F)cc2)c1` (centres undefined), the Potency result is “inactive”. In the case of `O=C1CCCC2=C1[C@@]1(CCC(c3ccccc3)C1)N=C(Nc1nc3ccccc3o1)N2` (some centres undefined), the Potency result is “inactive”. For the compound `CCOC(=O)C/C(C)=N\Nc1ccc([N+](=O)[O-])cc1[N+](=O)[O-]`, the Potency result was “inactive”.

Regarding `O=C(NCCCO)c1nn(-c2ccc(Cl)cc2)nc1CO`, the Potency result was “inactive”. As for `O=C(NCC12CC3CC(CC(C3)C1)C2)c1cc2nc(-c3ccccc3)cc(C(F)(F)F)n2n1`, the Potency result was “inactive”.

Consider `CC(C)OC(=O)c1ccc(NCc2cc(O)ccc2O)cc1Cl`, for which the Potency result was “inactive”. As to `CCN1C(=O)/C(=C\N2CCN(c3cccc(Cl)c3)CC2)SC1=S`, the Potency entry is “inactive”. Regarding `Cc1ccccc1OCc1ccc(-c2nc(C#N)c(N3CCCCC3)o2)o1`, the Potency result was “inactive”. Consider `COc1ccc(N2CCN(C3=NS(=O)(=O)C(c4cccc(Br)c4)=C3C)CC2)cc1`, for which the Potency result is “inactive”. On to `COc1cc(OC)cc(-c2c(-c3cccs3)c3cc(-c4ccc(OC)nc4)ccc3n2C)c1`, for which the Potency entry is “inactive”. To `CCN(CC)CCNC(=O)Cn1ncc2c3ccccc3n(Cc3ccccc3C)c2c1=O` belongs “inactive”; to `COC(=O)c1c(NC(=O)CSc2nncs2)sc2c1CCCCC2`, 18.4 µM (active).

With `CCOC(=O)Cc1csc(NC(=O)Nc2ccccc2)n1`, the Potency entry is “inactive”.

With `N#CC(C#N)=CN=c1ccn(Cc2ccc(Cl)cc2Cl)cc1`, the Potency is 1.84 µM (active). On to `N#Cc1ccc(OC2=NS(=O)(=O)c3ccccc32)cc1`, for which the Potency result was “inactive”. With `O=C(c1ccc2c(=O)n(Cc3ccco3)c(=S)[nH]c2c1)N1CCCC1`, the Potency result was “inactive”.

On to `COc1ccc(N2C(=O)CS(=O)(=O)C23C(=O)N(Cc2ccc(C)cc2)c2ccccc23)cc1Cl` (centres undefined), for which the Potency entry was “inactive”. Regarding `CCCCN(C(=O)c1cccc(N2C(=O)c3ccccc3C2=O)c1)c1c(N)n(CCCC)c(=O)[nH]c1=O`, the Potency result was “inactive”. Consider `Cc1nn(Cc2ccc(F)cc2)c(C)c1NC(=O)c1noc2c1CCc1ccccc1-2`, for which the Potency was 20.6 µM (active). Consider `CCn1c(C(=O)Nc2cc(Cl)ccc2C)cc2sc(Cl)cc21`, for which the Potency entry is “inactive”. `O=C1CC(c2ccccc2)CC2=C1C(c1ccco1)n1nc(C(F)(F)F)nc1N2` (centres undefined): the Potency result was “inactive”. The entry for `O=C(O)C1CCCN(S(=O)(=O)c2cccc3cccnc23)C1` (centres undefined) is “inactive”; for `Cc1cccc(C)c1OC(=O)CSc1nnc(-c2ccccc2)o1` it is “inactive”. As for `Cc1cc(C)cc(NC(=O)CSc2nc3nccnc3c(=O)n2CCc2c[nH]c3ccccc23)c1`, the Potency result is “inactive”. The entry for `Cc1nn(-c2ccccc2)c(C)c1NC(=O)CCl` is “inactive”. The entry for `Cc1ccc(Oc2nc(-c3ccccn3)nc3ccccc23)cc1` is “inactive”; for `CC1CCCCC1NCC(=O)Nc1ccccc1C(=O)Nc1ccccc1` (centres undefined) it is “inactive”; for `Cc1ccc(S(=O)(=O)c2nc(-c3cccs3)oc2NCc2cccnc2)cc1` it is “inactive”. Consider `NC(=O)c1ncn([C@@H]2O[C@H](CNCc3cnc(N4CCOCC4)s3)[C@@H](O)[C@H]2O)n1`, for which the Potency result was “inactive”. Consider `COc1cccc(CNC(=O)CCC(=O)N2CC3CCCN3c3ccccc32)c1` (centres undefined), for which the Potency entry is “inactive”.

Turning to `Cc1ccc(C(=O)NCCNC(=O)c2cnccn2)cc1`, the Potency result is “inactive”. To `O=C(CN1CCN(c2nc(-c3ccccc3)cs2)CC1)NCc1ccc2c(c1)OCO2` belongs 23.1 µM (active); to `OCCCNc1nc(-c2ccccc2)c2cc(Cl)ccc2n1`, “inactive”. On to `CC(C)n1cnc2c(NCc3ccccc3)cc(OCC3CCN(C)CC3)cc21`, for which the Potency result was “inactive”. For `CCOc1ccc(NC(=O)CN2CCN(CC(=O)Nc3ccc(OC)cc3)CC2)cc1`, the Potency result is “inactive”. As to `CCOC(=O)c1cnc(SCC(=O)Nc2cccc(OC)c2)nc1N`, the Potency was 25.9 µM (active). As for `CCOc1ccc(NC(=S)N2CCC(NC(=O)c3ccccc3)CC2)cc1`, the Potency entry was “inactive”.

`Cc1cc(C(=O)Nc2c(C)nn(Cc3ccccc3)c2C)on1`: the Potency entry was “inactive”. Turning to `COc1cc(C(=O)NNC(=O)c2ccc(S(=O)(=O)N3CCCCC3)cc2)cc(OC)c1OC`, the Potency entry is “inactive”. As to `CCSc1nnc(NC(=O)c2cc(=O)c3cc(C)c(C)cc3o2)s1`, the Potency entry was “inactive”. In the case of `CN(C)C(=O)CCc1ccc2c3c([nH]c2c1)[C@]1(CCc2ccccc2)[C@@H](C(=O)N2CCCCC2)C[C@H](CC(=O)NCCC2=CCCCC2)C(=O)N1CC3`, the Potency result was “inactive”. To `COC(=O)c1ccccc1NC(=O)c1ccc(C#N)cc1` belongs “inactive”; to `COc1ccc(N2CCN(C(=O)CCc3nc(-c4ccc(C)cc4)no3)CC2)cc1`, “inactive”; to `O=C(C[C@H]1C[C@H](C(=O)N2CCOCC2)[C@@]2(CCC3CCCC3)c3[nH]c4ccc(Cl)cc4c3CCN2C1=O)NCc1ccco1`, 20.6 µM (active). As for `CC1CCCCC1NC(=O)NC(=O)COC(=O)C1=NN(c2ccccc2)C(=O)CC1` (centres undefined), the Potency entry is “inactive”. The entry for `CC(Nc1nc(C(F)(F)F)nc2ccccc12)c1cccs1` (centres undefined) is “inactive”; for `CNC(=O)c1ccsc1NC(=O)c1ccc(S(=O)(=O)N2CCc3ccccc32)cc1` it is 16.4 µM (active). `Cc1oc(C)c2c(=O)cc(-c3ccc4c(c3)OCO4)cc(OC(=O)c3ccc(Cl)cc3)c12`: the Potency result was “inactive”. `Cc1ccc(Nc2nc(CSc3nnc(-c4ccncc4)n3-c3ccccc3C)cs2)cc1`: the Potency was 9.2 µM (active). In the case of `COc1ccc(-n2c(=O)c3sc4ccccc4c3n(CC(=O)Nc3cccc(C)c3)c2=O)cc1`, the Potency entry was “inactive”. In the case of `COc1cccc(Cn2c(SCc3ccc(C(=O)N4CCCCC4)cc3)nc3ccncc32)c1`, the Potency was 18.4 µM (active). As for `O=C(COc1ccc(Cl)cc1)Nc1ccc(-c2nc3cc(Cl)ccc3o2)c(O)c1`, the Potency result was “inactive”. In the case of `COC(=O)c1c(NC(=O)C2CC(C)=C(C)CC2C(=O)O)sc2c1CCCCC2` (centres undefined), the Potency result is “inactive”.

For `COc1ccc(NC(=O)CCN2CCN(CCO)CC2)cc1`, the Potency result is “inactive”. The entry for `CC(=NNC(=O)c1ccncc1)c1ccc(Cl)c(Cl)c1` is “inactive”; for `CCNC(=O)N(CC)C[C@H]1N[C@@](CC)(C(=O)OC)[C@H]2C(=O)N(Cc3ccccc3)C(=O)[C@@H]12` it is “inactive”; for `COc1ccc(N(C)C(=O)C2CCN(S(=O)(=O)c3cccc4nsnc34)CC2)cc1` it is 8.2 µM (active). For `COc1ccc(C)cc1S(=O)(=O)N1CCN(S(=O)(=O)c2cc(C(=O)O)ccc2C)CC1`, the Potency result is “inactive”. For `Cc1cc(C)n2ncc(C(=O)N3CCCC3)c2n1`, the Potency result was “inactive”.

Take `CCOC(=O)C1CCN(C(=O)CN2C(=O)NC(C)(c3ccc4cc(OC)ccc4c3)C2=O)CC1` (centres undefined): the Potency entry was “inactive”.

For `CC(=O)Nc1cccc(-c2nc3ccccc3s2)c1C`, the Potency is 7.31 µM (active). To `O=C(NCCCc1ccccc1)c1ccc2c(c1)sc1nc(-c3ccc(F)cc3)cn12` belongs “inactive”; to `N#Cc1nc(COc2ccc(-c3ccccc3)cc2)oc1NCc1cccnc1`, 13 µM (active). The entry for `COc1c(Cl)cc(C(=O)N(Cc2ccccc2F)C2CCS(=O)(=O)C2)cc1Cl` (centres undefined) is “inactive”. On to `O=C(Cn1c(-c2cccs2)cc2ccccc21)NCCc1ccc(Cl)cc1`, for which the Potency result is “inactive”. The figure for `O=[N+]([O-])c1ccccc1S(=O)(=O)Nc1cccc2cccnc12` is 5.8 µM (active) and 11.6 µM (active).
